“And” between values parts separate entries of the source, which are not always exact repeats. Identical values can stand only once. Inconclusive results are not listed. A call without a number means that no potency is given here. More than one record can exist for a structure, and the calls need not agree. The source made the active and inactive calls. Calls follow the shape of the dose curve; as a rule, active = well fitted cell-killing curve with a large enough effect in the repeat runs; inconclusive = weak or mixed curves, or effect the other way; inactive = flat fitted curve, though single readings scatter.
assay: qHTS RealTime-Glo MT Cell Viability Assay in HEK293 cells - 24 hour (AID 1224886); conditions: RealTime-Glo luminescence; series mostly up to 76.8 µM; also: nearly all actives have a fitted effect of over 50% in size
Excerpt: National Center for Advancing Translational Sciences [NCATS]
NIH Chemical Genomics Center [NCGC]
U.S. Environmental Protection Agency [EPA]
National Institutes of Environmental Health Sciences [NIEHS]
National Toxicology Program [NTP]
U.S. Food and Drug Administration [FDA]
Measure of cell viability is critical in the cell-base assay. Analysis of cell viability is necessary for the characterization of cell responses to cytotoxic drugs and environmental stress. A RealTime-Glo MT Cell Viability Assay to monitor cell viability in real time of continues cell culture during 40 hours of compound treatment was used to screen Tox21 10K library compounds in Hek293 cells. The RealTime-Glo MT Cell Viability Assay is a nonlytic, homogeneous, bioluminescent method to measure cell viability in real time using a simple, plate-based method. The assay involves adding NanoLuc luciferase and a cell-permeant prosubstrate to cells in culture. Viable cells reduce the proprietary prosubstrate to generate a substrate for NanoLuc luciferase. This substrate diffuses from cells into the surrounding culture medium, where it is rapidly used by the NanoLuc Enzyme to produce a luminescent signal. The signal correlates with the number of viable cells, making the assay well suited for cytotoxicity studies.
Tox21 Assay Protocol Summary:
The mixture of Hek293 cell suspension and reagents were dispensed at 600cells/6 ul/well in 1536-well tissue culture treated black solid bottom plates using a Multidrop dispenser. After the assay plates were incubated at a 37 C/5% CO2 incubator for 5 hours, 23 nL of compounds dissolved in DMSO, positive and negative controls was transferred to the assay plate by a pintool work station. The plates were incubated at 37 C for 40 hours. The luminescence intensity were measured at 0h, 8h, 16h, 24h, 32h and 40h time points using ViewLux plate reader during compound treatment.
Potency is read from the fitted curve at half-maximal effect.

Structure (SMILES) | Potency
COc1ccccc1NC(=O)CC(C)=O | inactive
CCn1cc(C(=O)O)c(=O)c2ccc(C)nc21 | inactive
C=CCOC(=O)CC(C)C | inactive
CCCCCCCCCCCCCCCCCC(=O)OCC(O)CO (stereo not given) | inactive
CN(C)Cc1cc(CN(C)C)c(O)c(CN(C)C)c1 | inactive
NC(N)=NC(N)=NCCc1ccccc1 | inactive
CC1=NN(c2ccccc2)C(=O)C1 | inactive
CCCCCCCCOc1ccc(C(=O)c2ccccc2)c(O)c1 | inactive
CCCCC/C(C=O)=C\c1ccccc1 | inactive
CCOCCO | inactive
CC(=O)OC/C=C(C)/C=C/C=C(C)/C=C/C1=C(C)CCCC1(C)C | inactive
CO[C@H]1C=CO[C@@]2(C)Oc3c(C)c(O)c4c(O)c(c(/C=N/N5CCN(C)CC5)c(O)c4c3C2=O)NC(=O)/C(C)=C\C=C[C@H](C)[C@H](O)[C@@H](C)[C@@H](O)[C@@H](C)[C@H](OC(C)=O)[C@@H]1C | 12.4 µM (active) and 4.42 µM (active) and 21.3 µM (active)
CCOC(=O)C(C)(C)Oc1ccc(Cl)cc1 | inactive
CC(=O)c1ccc(S(=O)(=O)NC(=O)NC2CCCCC2)cc1 | inactive
Cc1c(N(C)CS(=O)(=O)O)c(=O)n(-c2ccccc2)n1C | inactive
CCCCCCCCCCCCCC(=O)OC(C)C | inactive and 3.47 µM (active)
COC1=CC(=O)C[C@@H](C)[C@]12Oc1c(Cl)c(OC)cc(OC)c1C2=O | inactive
CCCCCCCC(=O)OCC(O)CO (stereo not given) | inactive
Cc1cccc(C)c1O | inactive
O=C1CCCCCN1 | inactive

Structure (SMILES) | Potency
COc1ccccc1O | inactive
C[C@]12C[C@H](O)[C@H]3[C@@H](CCC4=CC(=O)CC[C@@]43C)[C@@H]1CC[C@@H]2C(=O)CO | inactive
C=C(C)OC(C)=O | inactive
CCN1CCCC1=O | inactive
Cc1c(N(C)C)c(=O)n(-c2ccccc2)n1C | inactive
O=[N+]([O-])c1ccc(O)cc1 | inactive
NCCNc1cccc2ccccc12 | 48.9 µM (active) and 47.8 µM (active) and inactive
CC(C)CC(C)CC(O)CC(C)C (stereo not given) | inactive
Cc1cccc(Nc2cc(Cl)nc(SCC(=O)O)n2)c1C | inactive
CC(C)(C)CC(C)(C)c1ccc(O)c(-n2nc3ccccc3n2)c1 | 49.7 µM (active) and inactive
CCCCNC(=O)NS(=O)(=O)c1ccc(N)cc1 | inactive
O=C(OCc1ccccc1)c1ccccc1 | inactive
NC(=O)NO | inactive
COc1cc(O)c(C(=O)c2ccccc2)cc1S(=O)(=O)O | inactive
COc1ccc(O)cc1 | inactive
O=c1cc[nH]c(=O)[nH]1 | inactive
COc1ccc(C(=O)c2ccccc2)c(O)c1 | inactive and 12.3 µM (active)
OC[C@@H](O)[C@@H](O)[C@H](O)[C@H](O)CO | inactive
C/C=C/c1ccc(O)c(OC)c1 | inactive
C#C[C@]1(O)CC[C@H]2[C@@H]3CCC4=CC(=O)CC[C@@H]4[C@H]3CC[C@@]21CC | 43.6 µM (active) and inactive

Source: PubChem BioAssay (Tox21)
